# Measurements reported in PubChem BioAssay AID1745853 (National Center for Advancing Translational Sciences (NCATS), 2022).
# Values joined by “and” are separate entries in the source; they are usually repeats but may differ in a detail not shown here. Equal values may be shown once. Screen size: about 25,000 compounds; about 970 (3.9%) were called active. Roughly 8% stayed inconclusive and do not appear here. The rule behind the calls is not given here. For the sample, actives were picked, then their nearest neighbours and some compounds at random. Some structures have more than one record in an assay (separate samples or runs), and their calls can disagree.
# Assays:
# Assay in all cases: Primary Screen for Target Class Profiling of Small Molecule Inhibitors of Methyltransferases
# [1] = biological target: Catechol O-methyltransferase (Homo sapiens) (UniProt P21964); details: purified enzyme, MTase-Glo SAH luminescence; activity change, negative = inhibition: at 40 µM, stronger effect = lower value; outcome: 40 uM
# Outline: (§1)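 Each enzyme was reacted with SAM and its substrate, with compounds tested once at 40 uM; SAH formed was read by MTase-Glo luminescence.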
# [2] = biological target: Glycine N-methyltransferase (Homo sapiens) (UniProt Q14749); details: purified enzyme, MTase-Glo SAH luminescence; measured here: GNMT inhibition; at 40 µM; stronger effect = lower value
# Outline: as §1
# [3] = biological target: Guanidinoacetate N-methyltransferase (Homo sapiens) (UniProt Q14353); details: purified enzyme, MTase-Glo SAH luminescence; measured here: GAMT inhibition; at 40 µM; stronger effect = lower value
# Outline: as §1
# [4] = biological target: Histamine N-methyltransferase (Homo sapiens) (UniProt P50135); details: purified enzyme, MTase-Glo SAH luminescence; measured here: HNMT inhibition; at 40 µM; stronger effect = lower value
# Outline: as §1
# [5] = biological target: Nicotinamide N-methyltransferase (Homo sapiens) (UniProt P40261); details: purified enzyme, MTase-Glo SAH luminescence; measured here: NNMT inhibition; at 40 µM; stronger effect = lower value
# Outline: as §1
# [6] = biological target: Phenylethanolamine N-methyltransferase (Homo sapiens) (UniProt P11086); details: purified enzyme, MTase-Glo SAH luminescence; measured here: PNMT inhibition; at 40 µM; stronger effect = lower value
# Outline: as §1
# % is set by controls: 0 for no effect and ±100 for the full control effect.
# Chain of Phenylethanolamine N-methyltransferase (Homo sapiens) (P11086 whole entry, looked up): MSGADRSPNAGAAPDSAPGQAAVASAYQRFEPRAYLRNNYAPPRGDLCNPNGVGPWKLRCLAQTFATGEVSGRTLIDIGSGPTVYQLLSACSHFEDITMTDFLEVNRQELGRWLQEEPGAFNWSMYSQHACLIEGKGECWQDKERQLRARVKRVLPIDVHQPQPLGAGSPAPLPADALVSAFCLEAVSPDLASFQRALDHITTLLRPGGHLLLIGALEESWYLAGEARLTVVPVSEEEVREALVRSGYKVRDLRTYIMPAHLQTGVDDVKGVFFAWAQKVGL
# Chain of Nicotinamide N-methyltransferase (Homo sapiens) (P40261 whole entry, looked up): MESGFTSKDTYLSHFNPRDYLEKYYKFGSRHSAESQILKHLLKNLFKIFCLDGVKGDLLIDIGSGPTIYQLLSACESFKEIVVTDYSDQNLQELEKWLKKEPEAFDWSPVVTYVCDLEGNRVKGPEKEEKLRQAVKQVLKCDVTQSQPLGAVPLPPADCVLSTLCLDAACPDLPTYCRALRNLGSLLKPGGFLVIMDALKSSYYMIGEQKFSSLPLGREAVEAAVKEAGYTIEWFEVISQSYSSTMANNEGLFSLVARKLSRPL
# Chain of Histamine N-methyltransferase (Homo sapiens) (P50135 whole entry, looked up): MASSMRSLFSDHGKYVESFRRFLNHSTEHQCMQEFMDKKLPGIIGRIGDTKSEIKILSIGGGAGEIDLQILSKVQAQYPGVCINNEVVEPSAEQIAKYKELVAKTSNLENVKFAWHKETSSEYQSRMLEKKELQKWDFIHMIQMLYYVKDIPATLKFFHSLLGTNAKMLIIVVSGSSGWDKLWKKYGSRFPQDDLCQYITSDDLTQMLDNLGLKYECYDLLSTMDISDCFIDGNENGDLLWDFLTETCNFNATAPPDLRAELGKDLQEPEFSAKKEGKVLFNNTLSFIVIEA
# Chain of Glycine N-methyltransferase (Homo sapiens) (Q14749 whole entry, looked up): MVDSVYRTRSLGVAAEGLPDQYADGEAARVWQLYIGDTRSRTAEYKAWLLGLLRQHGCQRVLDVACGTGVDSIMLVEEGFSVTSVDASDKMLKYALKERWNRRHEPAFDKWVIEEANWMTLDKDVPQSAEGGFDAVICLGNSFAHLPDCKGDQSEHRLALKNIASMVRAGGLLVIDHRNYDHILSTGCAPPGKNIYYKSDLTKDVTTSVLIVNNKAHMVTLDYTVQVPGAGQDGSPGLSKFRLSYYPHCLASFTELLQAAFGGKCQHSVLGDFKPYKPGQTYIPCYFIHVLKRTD
# Chain of Catechol O-methyltransferase (Homo sapiens) (P21964 whole entry, looked up): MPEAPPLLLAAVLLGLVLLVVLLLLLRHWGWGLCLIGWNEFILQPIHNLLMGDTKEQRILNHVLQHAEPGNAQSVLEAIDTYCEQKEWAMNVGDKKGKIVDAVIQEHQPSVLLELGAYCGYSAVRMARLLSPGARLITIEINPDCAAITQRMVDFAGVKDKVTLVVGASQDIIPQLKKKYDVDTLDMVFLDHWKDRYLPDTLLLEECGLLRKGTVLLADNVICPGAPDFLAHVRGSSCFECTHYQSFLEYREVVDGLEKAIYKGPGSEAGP
SMILES,"activity change, negative = inhibition [1]","activity change, negative = inhibition [2]","activity change, negative = inhibition [3]","activity change, negative = inhibition [4]","activity change, negative = inhibition [5]","activity change, negative = inhibition [6]"
CCC(C)N1Cc2cc(NC(=O)c3ccc([N+](=O)[O-])cc3)ccc2OCC1=O (stereo not drawn),-3.17% (inactive),-7.2%,-10.5%,-3.63%,-19.6%,-7.68%
COC(=O)C(C)C1CCC2(C)C(=O)C=CC(C)(O)C2C1O (stereo not drawn),-21.2% (inactive),0.317%,3.5%,4.59%,-8.83%,5.47%
C[C@]12CCC[C@](C)(C(=O)O)C1[C@@H](O)[C@@H](O)C13CC(CCC12)C(CO)(O[C@@H]1O[C@H](CO)[C@@H](O)[C@H](O)[C@H]1O)C3 (stereo partly drawn),-23% (inactive),0%,1.76%,7.4%,-7.28%,3.45%
COc1ccccc1CN[C@H]1[C@H](O)[C@@H](N2CCN(c3ccccc3OC)CC2)[C@@H]2OC[C@H]1O2,1.34% (inactive),-1.49%,-8.26%,2.36%,-0.669%,2.62%
CC1=C(C(=O)O)/C(=C/CO[C@@H]2O[C@H](COC(=O)/C=C/c3ccc(O)cc3)[C@@H](O)[C@H](O)[C@H]2O)C(O)C1 (stereo partly drawn),-20.2% (inactive),4.68%,4.63%,9.32%,-5.67%,0.561%
CCOC(=O)c1ccc(N2C(=O)CSc3c(c4ccccc4n3C)C2C(=O)NCc2ccccc2)cc1 (stereo not drawn),8.93% (inactive),13.6%,0.807%,10.5%,10.6%,10.2%
CCCn1c(=O)c2ccc(C(=O)NC(C)C)cc2n2c(=O)n(CC(=O)NCc3ccccc3Cl)nc12,4.33% (inactive),2.57%,1.92%,6.44%,8%,4.03%
CN(C)c1cc2c(Nc3ccc4c(cnn4Cc4ccccc4)c3)ncnc2cn1,-13.2% (active) and -7.52% (inactive),-7.53% and -14.5%,10.1% and 6.13%,1.63% and -3.02%,-17% and -13.5%,-62.6% and -40%
Cc1nc2c(c(-c3ccc(O)cc3)n1)CN(C(=O)c1ccccc1C)CCC2,-2.56% (inactive),-6.74%,-3.52%,-0.862%,-11.6%,-8.96%
COc1ccc(NC(=O)CSc2nnc3n(CCCOC(C)C)c(=O)c4ccccc4n23)cc1,6.36% (inactive),1.3%,1.9%,7.77%,6.56%,5.87%
O=C(N[C@@H]1CN(c2ccncn2)C[C@H]1CO)C1CCCC1,-2.82% (inactive),-3.56%,-4.46%,-1.77%,-6.98%,-3.66%
CCCCNC(=O)CCc1nnc2n(CC(C)C)c(=O)c3ccccc3n12,3.12% (inactive),-1.98%,4.49%,5.26%,4.71%,-0.917%
O=C(CCc1nnc2ccc(NCCCN3CCCC3=O)nn12)NCc1ccccc1Cl,10.2% (inactive),1.96%,2.26%,10.9%,1.3%,9.12%
CCCCOc1ccc(CNC(=O)c2cc3n(n2)CC(C)(C(=O)NCc2ccccc2)N(C)C3=O)cc1 (stereo not drawn),6.54% (inactive),8.47%,0.793%,9.19%,11.5%,7.21%
COC(=O)c1ncn2c1C(=O)N(Cc1cc(OC)ccc1OC)C(C)(C(=O)NCc1ccccc1)C2 (stereo not drawn),-9.56% (inactive),-4.3%,3.99%,-2.02%,-4.11%,-4.82%
COc1cc(C)c(C(=O)Oc2cc(C)c(C(=O)Oc3cc(C)c(C(=O)NC(C)C(=O)O)c(O)c3)c(O[C@@H]3O[C@H](CO)[C@@H](O)[C@H](O)[C@H]3OC(C)=O)c2)c(OC)c1 (stereo partly drawn),-0.843% (inactive),-0.029%,0.21%,6.89%,-10.4%,-0.399%
CCCS(=O)(=O)N1CCCC(Cc2noc(-c3cnccn3)n2)C1 (stereo not drawn),-2.88% (inactive),-4%,-4.91%,-0.21%,-5.94%,-4.02%
Cc1ccc(C(=O)COC(=O)C(Cc2c[nH]c3ccccc23)NC(=O)c2ccc(Br)cc2)cc1 (stereo not drawn),9.4% (inactive),10.7%,0%,6.18%,-1.05%,1.41%
CC1(C)[C@H](Cc2cc(-c3ccccc3)on2)C[C@@H]1NCC1CC1,-5.01% (active),-5.31%,-6%,-40.7%,-19.5%,-50.1%
COc1ccccc1NC(=O)CSc1nnc2[nH]c(=O)c(C(C)(C)C)nn12,9.13% (inactive),7.62%,0%,5.75%,-0.804%,-8.39%
COc1ccccc1N1CCN(S(=O)(=O)c2cc3c(cc2C)n(C)c(=O)n3C)CC1,8.56% (inactive),5.66%,0%,4.91%,-2.8%,0.426%
CSc1cccc(CN(C)Cc2cc3n(n2)CCNC3)c1,-0.225% (inactive),-1.46%,-2.55%,-2.05%,-2.62%,-8.63%

SMILES,"activity change, negative = inhibition [1]","activity change, negative = inhibition [2]","activity change, negative = inhibition [3]","activity change, negative = inhibition [4]","activity change, negative = inhibition [5]","activity change, negative = inhibition [6]"
CCc1ccc(NS(=O)(=O)c2cc3c(cc2C)n(C)c(=O)n3C)cc1,6.7% (inactive),2.79%,0%,1.74%,-13.9%,-1.81%
CC(C)c1nccn1CCCNc1nc(-c2ccncc2)nc2c1cnn2C,-44.5% (active),-59.1%,-50.1%,-86%,-53%,-25.5%
Cc1cccc(-c2nnn3c2nc(N2CCC(C)CC2)c2ccccc23)c1,-0.09% (inactive),-5.45%,0.818%,1.53%,-1.89%,-5.11%
O=C(C1CC1)N1CCn2c(nn(-c3ccc(F)cc3)c2=O)C1,-5% (inactive),-3.41%,-8.31%,-2.04%,-9.2%,-5.36%
CC1(C(=O)NC2CCCC2)Cn2c(cc3ccccc32)C(=O)N1c1ccc(F)cc1 (stereo not drawn),1% (inactive),0.736%,0%,3.74%,5.9%,0.017%
CCOc1ccc(CNC(=O)c2ncn3c2C(=O)N(C2CC2)C(C)(C(=O)NCc2ccccc2Cl)C3)cc1 (stereo not drawn),11.3% (inactive),1.47%,2.43%,7.45%,1.94%,7.97%
CCCN1C(=O)c2cc3sccc3n2CC1(C)C(=O)NC1CCC(C)CC1 (stereo not drawn),0.545% (inactive),0.536%,4.2%,-0.49%,0.936%,-2.48%
O=C(CCn1ccc2cc(S(=O)(=O)N3CCCC3)ccc21)NCc1cccc(Cl)c1,-5.13% (inactive),-5.66%,0%,-0.957%,-15.3%,-7.6%
Cc1cc(Cl)ccc1OCC(=O)N1CC(CO)C2(CCNCC2)C1 (stereo not drawn),2.63% (inactive),-0.912%,-2.42%,-7.34%,1.44%,4.28%
C/C=C\NC(=O)C1NC(=O)C(CC(N)=O)NC(=O)C(NC(=O)C(=O)C(C)CC)Cc2ccc(O)c(c2)-c2cccc3c2NC(=O)C3(O)C1O (stereo not drawn),-7.46% (inactive),-2.05%,-15.1%,-0.643%,-26.2%,-2.58%
CC1CCN(S(=O)(=O)c2ccc3c(ccn3CCC(=O)N3CCN(c4ccccn4)CC3)c2)CC1,-2.75% (inactive),-6.24%,-4.09%,-2.6%,-7.95%,-2.86%
O=S(=O)(c1ccc2[nH]c3c(c2c1)CCCC3)N1CCN(Cc2ccccc2)CC1,4.94% (inactive),5.6%,0%,5.93%,5.54%,4.34%
COc1ccc2cc3n(c2c1)CC(C)(C(=O)NC1CCCC1)N(CCc1ccc(SC)cc1)C3=O (stereo not drawn),-1.16% (inactive),0.148%,0%,3.11%,-0.661%,-4.18%
COc1ccc(CCN2C(=O)c3ccc(-c4ccco4)n3CC2(C)C(=O)NCc2ccc(Cl)cc2)cc1OC (stereo not drawn),0.852% (inactive),-6.96%,1.72%,2.32%,-28.2%,-1.05%
COc1ccc(-c2nc3ccncc3[nH]2)cc1,-149% (active),-99.2%,-103%,-91.6%,-110%,-145%
CC(C)n1c(=O)c2ccc(C(=O)NC3CCCCC3)cc2n2c(=O)n(CC(=O)NC3CCCCC3)nc12,-2.65% (inactive),-0.578%,-0.047%,2.13%,-1.76%,-1.89%
Cc1cccc(NC(=O)CSc2nnc3n(CC(C)C)c(=O)c4ccc(C(=O)NC(C)C)cc4n23)c1,2.32% (inactive),0.335%,4.37%,4.71%,-3.04%,1.77%
CCOc1ccc(NC(=O)N2Cc3c(sc4c3CCCC4)-n3cccc3C2c2ccc(C)cc2)cc1 (stereo not drawn),-4.77% (inactive),-7.14%,-5.05%,-0.466%,-12.8%,-3.68%
O=C(CCc1nnc2n(Cc3ccc(Cl)cc3)c(=O)c3ccccc3n12)N1CCN(c2ccccc2F)CC1,-4.23% (inactive),-7.84%,3.64%,-1.5%,-3.97%,-4.97%
Cc1ccc(OCCC2CCN(C(=O)Cn3cnc4c3c(=O)n(C)c(=O)n4C)C2)cc1 (stereo not drawn),-5.48% (inactive),-7.34%,-5.09%,-2.32%,-21%,-7.16%
Cc1ccc(Cn2c(=O)c3ccc(C(=O)NC(C)C)cc3n3c(=O)n(Cc4cccc(F)c4)nc23)cc1,6.38% (inactive),4.35%,1.49%,7.79%,5.05%,6.91%
